Results as given in the supplement of paper PMC10849652.
Targets with a hit are over-represented here; the source holds about 7,900 in all. About 0.6% of all pairs of compound and target were hits.

What was measured:
Assay in all cases: log2 fold change, soluble protein after heating vs DMSO (PISA); higher = thermal stabilisation; K562 cells, 10 uM, 30 min; active = over 0.2 and 3.5 SD of the protein, either way, in both replicates (recomputed)
[1] = compound: CC[C@@H]1C(=O)N(C)c2cnc(Nc3ccc(C(=O)NC4CCN(C)CC4)cc3OC)nc2N1C1CCCC1
In short: (§1)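 K562 cells at 2×10^6 cells/mL were exposed to 10 μM compound for 30 min, then aliquots were heated for 3 min across 48°C-58°C, pooled, and extracted in PBS containing 0.5% NP-40 at 4°C. The supernatant after 21,000xg for 90 min was taken as soluble protein and measured by TMTpro 16plex LC-MS/MS with channel sums equalised. Thermal stability is reported relative to control samples, with values from duplicates. Fold changes are given on a log2 scale.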

volasertib = compound: CC[C@@H]1C(=O)N(C)c2cnc(Nc3ccc(C(=O)N[C@H]4CC[C@H](N5CCN(CC6CC6)CC5)CC4)cc3OC)nc2N1C(C)C [volasertib]
In short: as §1

[2] = compound: CC[C@H](C)N1C=C(C2=C(C=C(C=C21)C3=CN=C(C=C3)N4CCNCC4)C(=O)NCC5=C(C=C(NC5=O)C)C)C
In short: as §1

epoxomicin = compound: CC[C@H](C)[C@@H](C(=O)N[C@@H]([C@@H](C)O)C(=O)N[C@@H](CC(C)C)C(=O)[C@]1(CO1)C)NC(=O)[C@H]([C@@H](C)CC)N(C)C(=O)C [epoxomicin]
In short: as §1

[3] = compound: CCn1c(C(=O)N(C2CC2)C2CC2)cc2c3c(ncn3C)c(Nc3cc(C)n(C)n3)nc21
In short: as §1

[4] = compound: CCn1cc(-c2ccnc3[nH]c(-c4cccc(CN(C)C)c4)cc23)c(-c2ccc(NC(=O)N(C)C)cc2)n1
In short: as §1

[5] = compound: CN(C)CC(=O)Nc1ccc2[nH]c(=O)c3ccccc3c2c1
In short: as §1

rosiglitazone = compound: CN(CCOC1=CC=C(C=C1)C[C@H]2C(=O)NC(=O)S2)C3=CC=CC=N3 (racemic) [rosiglitazone]
In short: as §1

[6] = compound: CN1C2=C(C3=C1C(=O)N(N=C3)CC4=CC(=CC=C4)N)SC(=C2)S(=O)C
In short: as §1

[7] = compound: CN1CCC(CNc2ccc3ncc(-c4cccc(OC(F)(F)F)c4)n3n2)CC1
In short: as §1

saracatinib = compound: CN1CCN(CCOc2cc(OC3CCOCC3)c3c(Nc4c(Cl)ccc5c4OCO5)ncnc3c2)CC1 [saracatinib]
In short: as §1

sotrastaurin = compound: CN1CCN(c2nc(C3=C(c4c[nH]c5ccccc45)C(=O)NC3=O)c3ccccc3n2)CC1 [sotrastaurin]
In short: as §1

alvocidib = compound: CN1CC[C@H](c2c(O)cc(O)c3c(=O)cc(-c4ccccc4Cl)oc23)[C@H](O)C1 [alvocidib]
In short: as §1

Tubastatin A = compound: CN1CCc2c(c3ccccc3n2Cc2ccc(C(=O)NO)cc2)C1 [Tubastatin A]
In short: as §1

[8] = compound: CNC(=O)C1=CC=CC=C1NC2=NC(=NC=C2Cl)NC3=C(C=C(C=C3)N4CCOCC4)OC
In short: as §1

defactinib = compound: CNC(=O)c1ccc(Nc2ncc(C(F)(F)F)c(NCc3nccnc3N(C)S(C)(=O)=O)n2)cc1 [defactinib]
In short: as §1

rucaparib = compound: CNCc1ccc(-c2[nH]c3cc(F)cc4c3c2CCNC4=O)cc1 [rucaparib]
In short: as §1

[9] = compound: CNc1nc(-c2ccc3c(N)n[nH]c3c2)cc(N2C[C@@H](C(=O)NC3CCCCC3)CC[C@H]2C)n1
In short: as §1

encorafenib = compound: COC(=O)N[C@@H](C)CNc1nccc(-c2cn(C(C)C)nc2-c2cc(Cl)cc(NS(C)(=O)=O)c2F)n1 [encorafenib]
In short: as §1

[10] = compound: COC(=O)[C@H](CCSC)NC(=O)C1=C(C=C(C=C1)NC[C@H](CS)N)C2=CC=CC=C2
In short: as §1

Measured: log2 fold change

USP15 (UniProt Q9Y4E8)
active: volasertib -0.32
inactive: [1] -0.095 | [2] 0.066 | epoxomicin 0.03 | [3] -0.032 | [4] -0.056 | [5] 0.031 | rosiglitazone 0.058 | [6] -0.006 | [7] -0.129 | saracatinib -0.013 | sotrastaurin -0.093 | alvocidib -0.069 | Tubastatin A 0.014 | [8] 0.049 | defactinib -0.093 | rucaparib 0.032 | [9] 0.019 | encorafenib 0.061 | [10] -0.031

TMEM214 (UniProt Q6NUQ4)
UniProt Q6NUQ4, sequence (Q6NUQ4 whole entry, looked up): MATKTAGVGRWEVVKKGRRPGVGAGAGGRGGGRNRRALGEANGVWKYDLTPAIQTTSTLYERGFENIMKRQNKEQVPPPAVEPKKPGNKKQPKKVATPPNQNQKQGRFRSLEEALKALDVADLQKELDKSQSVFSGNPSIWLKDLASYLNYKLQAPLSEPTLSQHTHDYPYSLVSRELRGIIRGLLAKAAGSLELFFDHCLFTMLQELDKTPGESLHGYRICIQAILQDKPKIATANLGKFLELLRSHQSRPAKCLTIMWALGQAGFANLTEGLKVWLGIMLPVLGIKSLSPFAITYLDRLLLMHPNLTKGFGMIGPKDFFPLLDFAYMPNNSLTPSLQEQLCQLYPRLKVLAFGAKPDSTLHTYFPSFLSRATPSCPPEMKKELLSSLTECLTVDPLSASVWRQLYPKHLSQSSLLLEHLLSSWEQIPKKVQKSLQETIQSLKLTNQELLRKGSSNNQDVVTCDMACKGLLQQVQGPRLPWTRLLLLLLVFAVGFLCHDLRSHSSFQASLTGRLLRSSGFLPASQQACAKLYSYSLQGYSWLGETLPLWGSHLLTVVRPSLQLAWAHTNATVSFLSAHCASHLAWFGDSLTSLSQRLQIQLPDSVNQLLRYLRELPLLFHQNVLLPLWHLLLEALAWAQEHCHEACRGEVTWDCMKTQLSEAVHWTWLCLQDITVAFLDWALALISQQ
active: volasertib -0.246
inactive: [1] -0.023 | [2] 0.075 | epoxomicin 0.032 | [3] -0.056 | [4] -0.023 | [5] 0.008 | rosiglitazone 0.046 | [6] 0.004 | [7] 0.148 | saracatinib -0.04 | sotrastaurin 0.068 | alvocidib 0.009 | Tubastatin A 0.062 | [8] -0.002 | defactinib -0.04 | rucaparib 0.121 | [9] 0.03 | encorafenib 0.041 | [10] -0.039

TNPO3 (UniProt Q9Y5L0)
active: volasertib -0.406
inactive: [1] -0.182 | [2] 0.039 | epoxomicin 0.041 | [3] 0.002 | [4] -0.075 | [5] 0.041 | rosiglitazone 0.046 | [6] -0.036 | [7] -0.128 | saracatinib 0.034 | sotrastaurin -0.075 | alvocidib -0.114 | Tubastatin A -0.03 | [8] -0.011 | defactinib -0.067 | rucaparib 0 | [9] -0.013 | encorafenib 0.032 | [10] -0.003

TMEM161A (UniProt Q9NX61)
UniProt Q9NX61, sequence (Q9NX61 whole entry, looked up): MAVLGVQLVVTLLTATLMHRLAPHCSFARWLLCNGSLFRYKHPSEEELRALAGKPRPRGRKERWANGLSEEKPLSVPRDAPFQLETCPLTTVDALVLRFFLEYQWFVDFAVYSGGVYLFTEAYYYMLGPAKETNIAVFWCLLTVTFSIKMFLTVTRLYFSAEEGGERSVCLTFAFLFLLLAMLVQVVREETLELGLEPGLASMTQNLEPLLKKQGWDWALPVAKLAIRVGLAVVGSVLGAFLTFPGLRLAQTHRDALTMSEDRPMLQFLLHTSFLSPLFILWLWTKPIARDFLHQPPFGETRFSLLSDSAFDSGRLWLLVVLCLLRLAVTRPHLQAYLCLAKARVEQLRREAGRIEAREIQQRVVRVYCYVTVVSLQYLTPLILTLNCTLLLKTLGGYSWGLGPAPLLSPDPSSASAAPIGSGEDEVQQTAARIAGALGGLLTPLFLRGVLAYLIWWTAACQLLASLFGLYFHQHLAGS
active: volasertib -0.477
inactive: [1] 0.033 | [2] -0.08 | epoxomicin 0.049 | [3] 0.034 | [4] 0.014 | [5] -0.009 | rosiglitazone 0.088 | [6] -0.026 | [7] -0.265 | saracatinib 0.011 | sotrastaurin 0.027 | alvocidib -0.027 | Tubastatin A 0.039 | [8] -0.108 | defactinib 0.03 | rucaparib -0.106 | [9] -0.029 | encorafenib 0.106 | [10] 0.058

TMEM192 (UniProt Q8IY95)
UniProt Q8IY95, sequence (Q8IY95 whole entry, looked up): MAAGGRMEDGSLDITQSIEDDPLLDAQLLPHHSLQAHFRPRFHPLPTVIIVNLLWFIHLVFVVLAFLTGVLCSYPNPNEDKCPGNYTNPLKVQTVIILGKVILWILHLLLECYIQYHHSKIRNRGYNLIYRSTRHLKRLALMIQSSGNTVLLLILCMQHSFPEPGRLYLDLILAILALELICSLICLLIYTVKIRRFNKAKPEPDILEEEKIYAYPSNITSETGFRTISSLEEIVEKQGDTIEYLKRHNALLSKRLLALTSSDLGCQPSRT
active: [7] -0.408
inactive: [1] -0.139 | volasertib -0.061 | [2] -0.025 | epoxomicin -0.04 | [3] 0.074 | [4] 0.046 | [5] -0.024 | rosiglitazone 0.008 | [6] 0.025 | saracatinib 0.092 | sotrastaurin -0.028 | alvocidib 0.001 | Tubastatin A 0.035 | [8] 0.015 | defactinib -0.016 | rucaparib -0.01 | [9] -0.033 | encorafenib -0.02 | [10] 0.036

UFM1 isoform 2 (UniProt P61960)
UniProt P61960, sequence (P61960 whole entry, looked up): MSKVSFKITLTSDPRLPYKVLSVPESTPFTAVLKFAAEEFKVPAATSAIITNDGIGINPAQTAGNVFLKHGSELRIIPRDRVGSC
inactive: [1] 0.116 | volasertib 0.012 | [2] 0.069 | epoxomicin 0.029 | [3] 0.034 | [4] -0.001 | [5] 0.114 | rosiglitazone -0.03 | [6] 0.004 | [7] -0.005 | saracatinib 0 | sotrastaurin 0.044 | alvocidib -0.037 | Tubastatin A -0.158 | [8] 0.022 | defactinib -0.065 | rucaparib -0.114 | [9] -0.024 | encorafenib 0.01 | [10] -0.082

TRIM28 (UniProt Q13263)
UniProt Q13263, sequence (Q13263 whole entry, looked up): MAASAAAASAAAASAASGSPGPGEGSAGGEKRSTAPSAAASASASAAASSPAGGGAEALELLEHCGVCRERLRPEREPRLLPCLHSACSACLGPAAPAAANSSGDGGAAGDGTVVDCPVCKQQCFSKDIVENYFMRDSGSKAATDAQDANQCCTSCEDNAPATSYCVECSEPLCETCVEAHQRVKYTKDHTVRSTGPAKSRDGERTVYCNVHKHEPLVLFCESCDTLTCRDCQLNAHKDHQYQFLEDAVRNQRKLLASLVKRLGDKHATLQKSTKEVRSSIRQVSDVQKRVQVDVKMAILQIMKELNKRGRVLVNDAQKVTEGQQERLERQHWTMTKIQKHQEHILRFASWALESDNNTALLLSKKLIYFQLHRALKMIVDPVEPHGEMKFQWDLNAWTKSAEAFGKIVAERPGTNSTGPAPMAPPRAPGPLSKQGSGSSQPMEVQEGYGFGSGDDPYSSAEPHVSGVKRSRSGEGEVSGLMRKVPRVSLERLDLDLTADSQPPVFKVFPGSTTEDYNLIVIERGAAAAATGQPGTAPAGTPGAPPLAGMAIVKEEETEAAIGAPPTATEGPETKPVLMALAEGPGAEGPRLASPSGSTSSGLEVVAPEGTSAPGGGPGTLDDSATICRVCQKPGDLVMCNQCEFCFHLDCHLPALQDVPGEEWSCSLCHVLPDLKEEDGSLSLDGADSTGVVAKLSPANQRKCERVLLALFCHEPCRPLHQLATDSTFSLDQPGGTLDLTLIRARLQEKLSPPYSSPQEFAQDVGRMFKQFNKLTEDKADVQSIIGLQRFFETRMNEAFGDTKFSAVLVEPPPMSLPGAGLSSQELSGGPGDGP
active: volasertib -0.222
inactive: [1] -0.097 | [2] 0.052 | epoxomicin 0.077 | [3] -0.004 | [4] 0 | [5] 0.047 | rosiglitazone 0.029 | [6] -0.033 | [7] -0.033 | saracatinib 0.008 | sotrastaurin -0.064 | alvocidib -0.128 | Tubastatin A 0.048 | [8] 0.054 | defactinib -0.121 | rucaparib -0.075 | [9] -0.019 | encorafenib 0.047 | [10] -0.032

TRMT2A (UniProt Q8IZ69)
UniProt Q8IZ69, sequence (Q8IZ69 whole entry, looked up): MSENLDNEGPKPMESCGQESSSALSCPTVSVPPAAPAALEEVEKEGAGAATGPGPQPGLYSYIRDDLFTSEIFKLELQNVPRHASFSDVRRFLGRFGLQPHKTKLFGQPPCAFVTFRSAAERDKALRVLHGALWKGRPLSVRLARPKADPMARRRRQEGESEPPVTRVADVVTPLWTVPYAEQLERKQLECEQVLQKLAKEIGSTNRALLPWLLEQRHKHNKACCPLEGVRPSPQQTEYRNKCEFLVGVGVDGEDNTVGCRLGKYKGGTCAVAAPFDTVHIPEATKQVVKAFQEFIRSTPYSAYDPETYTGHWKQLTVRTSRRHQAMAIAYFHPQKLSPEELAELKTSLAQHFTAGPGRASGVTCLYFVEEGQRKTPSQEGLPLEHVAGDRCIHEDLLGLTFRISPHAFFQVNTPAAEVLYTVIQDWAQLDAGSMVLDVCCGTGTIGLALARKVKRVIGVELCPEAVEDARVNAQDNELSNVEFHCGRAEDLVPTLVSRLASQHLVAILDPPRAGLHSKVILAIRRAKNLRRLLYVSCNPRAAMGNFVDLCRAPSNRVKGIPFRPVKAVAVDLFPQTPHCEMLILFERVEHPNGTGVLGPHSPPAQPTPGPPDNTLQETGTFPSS
inactive: [1] 0.01 | volasertib 0.016 | [2] 0.044 | epoxomicin -0.083 | [3] 0.086 | [4] -0.003 | [5] 0.034 | rosiglitazone -0.001 | [6] 0.1 | [7] -0.198 | saracatinib -0.011 | sotrastaurin -0.076 | alvocidib -0.045 | Tubastatin A -0.005 | [8] -0.049 | defactinib -0.031 | rucaparib 0.084 | [9] 0.094 | encorafenib 0.056 | [10] -0.094

UBLCP1 (UniProt Q8WVY7)
active: volasertib -0.356
inactive: [1] -0.191 | [2] 0.019 | epoxomicin 0.168 | [3] -0.059 | [4] -0.072 | [5] 0.039 | rosiglitazone 0.019 | [6] -0.024 | [7] 0.013 | saracatinib 0.036 | sotrastaurin -0.032 | alvocidib 0.024 | Tubastatin A 0.147 | [8] 0.027 | defactinib -0.016 | rucaparib -0.068 | [9] -0.038 | encorafenib 0.088 | [10] -0.034

XPO5 (UniProt Q9HAV4)
inactive: [1] -0.122 | [2] 0.063 | epoxomicin 0.073 | [3] 0.01 | [4] -0.04 | [5] 0.018 | rosiglitazone 0.035 | [6] -0.027 | saracatinib 0 | sotrastaurin -0.087 | alvocidib -0.102 | Tubastatin A -0.03 | [8] 0.008 | defactinib -0.142 | rucaparib -0.028 | [9] 0.026 | encorafenib 0.054 | [10] -0.004
active: volasertib -0.263 | [7] -0.302

TMEM128 (UniProt Q5BJH2)
inactive: [1] -0.076 | volasertib -0.005 | [2] 0.015 | epoxomicin 0.003 | [3] 0.006 | [5] 0.149 | rosiglitazone 0.032 | [6] -0.033 | saracatinib 0.083 | sotrastaurin 0.01 | alvocidib -0.082 | Tubastatin A -0.011 | [8] -0.023 | defactinib -0.045 | rucaparib 0.019 | [9] -0.062 | encorafenib -0.006 | [10] -0.006

U2AF2 (UniProt P26368)
UniProt P26368, sequence (P26368 whole entry, looked up): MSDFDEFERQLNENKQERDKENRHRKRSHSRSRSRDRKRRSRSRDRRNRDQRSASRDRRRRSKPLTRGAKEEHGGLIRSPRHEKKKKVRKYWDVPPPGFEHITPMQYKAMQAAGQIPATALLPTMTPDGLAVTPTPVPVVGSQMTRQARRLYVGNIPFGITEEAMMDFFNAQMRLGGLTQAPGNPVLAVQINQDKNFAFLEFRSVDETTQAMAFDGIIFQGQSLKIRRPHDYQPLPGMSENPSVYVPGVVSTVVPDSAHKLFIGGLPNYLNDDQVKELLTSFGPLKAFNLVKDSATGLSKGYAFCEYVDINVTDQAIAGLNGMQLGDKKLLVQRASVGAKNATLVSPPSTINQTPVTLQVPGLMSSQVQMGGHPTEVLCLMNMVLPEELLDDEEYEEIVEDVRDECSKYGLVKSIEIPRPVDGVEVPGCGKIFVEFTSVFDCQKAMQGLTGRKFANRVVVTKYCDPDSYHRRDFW
inactive: [1] -0.057 | [2] 0.039 | epoxomicin -0.024 | [3] 0.029 | [4] 0 | [5] 0.002 | rosiglitazone 0.003 | [6] 0 | saracatinib 0.022 | sotrastaurin 0.056 | alvocidib -0.038 | Tubastatin A -0.007 | [8] -0.181 | defactinib -0.035 | rucaparib 0.163 | [9] -0.037 | encorafenib -0.037 | [10] 0.001
active: volasertib -0.231 | [7] -0.307

VPS72 isoform 2 (UniProt Q15906)
UniProt Q15906, sequence (Q15906 whole entry, looked up): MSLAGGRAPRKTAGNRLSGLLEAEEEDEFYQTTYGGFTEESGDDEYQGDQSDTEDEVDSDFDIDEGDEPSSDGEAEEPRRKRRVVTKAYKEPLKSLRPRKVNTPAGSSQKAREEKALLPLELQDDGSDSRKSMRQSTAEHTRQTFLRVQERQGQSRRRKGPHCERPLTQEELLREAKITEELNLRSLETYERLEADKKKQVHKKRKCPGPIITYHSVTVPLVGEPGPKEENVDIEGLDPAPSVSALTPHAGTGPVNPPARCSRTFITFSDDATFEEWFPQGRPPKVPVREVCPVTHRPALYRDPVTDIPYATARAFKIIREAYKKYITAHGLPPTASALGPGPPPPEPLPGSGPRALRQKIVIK
inactive: [1] -0.261 | volasertib 0.135 | [2] -0.072 | epoxomicin -0.107 | [3] 0.101 | [5] -0.052 | rosiglitazone 0.041 | [6] 0.043 | saracatinib -0.094 | sotrastaurin 0.004 | alvocidib 0.042 | Tubastatin A -0.011 | [8] -0.021 | defactinib -0.016 | rucaparib 0.28 | [9] -0.082 | encorafenib -0.053 | [10] -0.019

VKORC1 (UniProt Q9BQB6)
inactive: [1] -0.006 | volasertib -0.079 | [2] -0.088 | [3] -0.078 | [4] 0.008 | [5] 0.072 | rosiglitazone 0.033 | [6] 0.03 | [7] -0.09 | saracatinib 0.002 | sotrastaurin -0.086 | alvocidib 0.073 | Tubastatin A -0.052 | [8] 0.105 | defactinib -0.038 | rucaparib -0.059 | [9] 0.026 | encorafenib 0.057 | [10] -0.023

UXT isoform 2 (UniProt Q9UBK9)
UniProt Q9UBK9, sequence (Q9UBK9 whole entry, looked up): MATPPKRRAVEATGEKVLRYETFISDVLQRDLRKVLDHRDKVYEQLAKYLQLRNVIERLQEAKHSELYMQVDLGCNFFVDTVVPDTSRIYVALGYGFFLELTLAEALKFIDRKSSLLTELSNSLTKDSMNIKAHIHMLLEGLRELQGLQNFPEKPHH
inactive: [1] 0.082 | volasertib 0.128 | [2] 0.05 | epoxomicin -0.038 | [3] -0.294 | [4] -0.248 | [5] 0.015 | rosiglitazone 0.022 | [6] -0.052 | [7] -0.126 | saracatinib 0.031 | sotrastaurin -0.056 | alvocidib -0.01 | Tubastatin A 0.077 | [8] -0.191 | defactinib 0 | rucaparib 0.049 | [9] -0.027 | encorafenib -0.018 | [10] -0.078

VPS18 (UniProt Q9P253)
UniProt Q9P253, sequence (Q9P253 whole entry, looked up): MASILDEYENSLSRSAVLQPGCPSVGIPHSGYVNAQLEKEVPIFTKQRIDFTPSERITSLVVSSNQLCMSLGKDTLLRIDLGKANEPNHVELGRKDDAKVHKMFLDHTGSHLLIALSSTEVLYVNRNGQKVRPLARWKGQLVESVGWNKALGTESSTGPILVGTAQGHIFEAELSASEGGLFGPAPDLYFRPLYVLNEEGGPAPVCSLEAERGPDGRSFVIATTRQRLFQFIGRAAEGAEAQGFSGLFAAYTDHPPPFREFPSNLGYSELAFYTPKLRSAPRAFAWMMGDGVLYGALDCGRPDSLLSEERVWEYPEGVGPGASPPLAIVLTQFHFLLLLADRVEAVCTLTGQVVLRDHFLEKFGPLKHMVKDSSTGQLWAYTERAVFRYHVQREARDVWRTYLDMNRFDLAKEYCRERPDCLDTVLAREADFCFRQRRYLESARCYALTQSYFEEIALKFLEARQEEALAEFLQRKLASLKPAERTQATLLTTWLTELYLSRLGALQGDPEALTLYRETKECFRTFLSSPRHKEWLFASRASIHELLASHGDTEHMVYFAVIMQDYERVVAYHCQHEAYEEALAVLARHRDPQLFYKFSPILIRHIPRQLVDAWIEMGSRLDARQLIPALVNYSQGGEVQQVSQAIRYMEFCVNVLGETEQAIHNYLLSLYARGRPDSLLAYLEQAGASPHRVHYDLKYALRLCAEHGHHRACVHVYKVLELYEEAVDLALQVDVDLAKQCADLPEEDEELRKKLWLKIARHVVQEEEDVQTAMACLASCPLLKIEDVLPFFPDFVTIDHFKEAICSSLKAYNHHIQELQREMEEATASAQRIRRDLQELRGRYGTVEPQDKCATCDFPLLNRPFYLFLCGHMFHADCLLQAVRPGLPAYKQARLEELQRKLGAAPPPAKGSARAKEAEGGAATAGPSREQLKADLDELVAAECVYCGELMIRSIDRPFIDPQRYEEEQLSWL
inactive: [1] -0.22 | [2] 0.086 | epoxomicin -0.019 | [3] -0.009 | [4] -0.059 | [5] 0.046 | rosiglitazone 0.042 | [6] 0.005 | [7] -0.231 | saracatinib -0.034 | sotrastaurin -0.156 | alvocidib -0.118 | Tubastatin A -0.052 | [8] -0.003 | defactinib -0.068 | rucaparib 0.099 | [9] 0.029 | encorafenib 0.031 | [10] -0.076
active: volasertib -0.398
